Laboratory results: the supplement of paper PMC12645437, “Orthogonal IMiD-Degron Pairs Induce Selective Protein Degradation in Cells” (ACS Chemical Biology, 2025)
Over roughly 8,300 sequences, “log2 fold change of degron read counts, EGFP-low vs EGFP+ sorted cells (limma voom), compound-induced degradation” has its median near -1.1; the highest 2% begin near 3.2. The sample as a whole holds a higher share of the highest values than the screen did.

T1: CRBN, Q96SW2
T1 chain: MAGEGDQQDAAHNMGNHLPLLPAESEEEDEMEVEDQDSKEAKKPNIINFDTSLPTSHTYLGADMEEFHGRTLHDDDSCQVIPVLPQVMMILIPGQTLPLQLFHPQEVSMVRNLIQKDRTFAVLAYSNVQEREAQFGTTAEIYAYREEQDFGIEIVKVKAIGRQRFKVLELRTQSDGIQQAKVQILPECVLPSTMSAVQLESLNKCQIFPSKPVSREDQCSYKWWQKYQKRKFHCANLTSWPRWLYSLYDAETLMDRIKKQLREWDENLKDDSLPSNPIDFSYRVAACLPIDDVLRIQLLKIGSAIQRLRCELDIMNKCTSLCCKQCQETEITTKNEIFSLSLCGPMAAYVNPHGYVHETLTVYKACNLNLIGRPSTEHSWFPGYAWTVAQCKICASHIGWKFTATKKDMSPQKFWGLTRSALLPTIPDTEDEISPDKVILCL


Target: T1, CRBN, Q96SW2
Assay: log2 fold change of degron read counts, EGFP-low vs EGFP+ sorted cells (limma voom), compound-induced degradation; higher = more compound-induced degradation of the degron-EGFP fusion; degrons are variants of IKZF1/3 zinc finger 2; compound dose not given here
Conditions: Jurkat, 18 h
[1] = compound: compound 19 (5-tert-butyl-thalidomide)
[2] = compound: compound 22 (5-morpholino-thalidomide)
[3] = compound: compound 33 (diphenyl IMiD analogue)
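Note: pooled lentiviral library of zinc finger degron-EGFP fusions in mCherry-positive Jurkat cells, FACS-sorted after compound exposure, with degron abundance counted by next-generation sequencing.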

Row | Sequence | log2 fold change of degron read counts [1] | log2 fold change of degron read counts [2] | log2 fold change of degron read counts [3] | log2 fold change of degron read counts (compound: thalidomide)
1 | FTCNICGAGFTQKGNLLRHIKL [46F_47T_49N_50I_52G_53A_54G_55F_67L_, Q9UKT9] | 0.378 | 0.88 | 1.61 | 1.21
2 | FSCEICGAEFTQKGNLLRHIKL [46F_47S_49E_50I_52G_53A_54E_55F_67L_, Q9UKT9] | 1.69 | 0.708 | 0.218 | 0.0707
3 | FFCPICGAAFTQKGNLLRHIKL [46F_47F_49P_50I_52G_53A_54A_55F_67L_, Q9UKT9] | 3.15 | 3 | 2.18 | 1.33
4 | FGCPICGAAFTQKGNLLRHIKL [46F_47G_49P_50I_52G_53A_54A_55F_67L_, Q9UKT9] | 3.57 | 2.61 | 2.88 | 1.63
5 | FHCPICGAAFTQKGNLLRHIKL [46F_47H_49P_50I_52G_53A_54A_55F_67L_, Q9UKT9] | 3.05 | 2.78 | 2.28 | 1.19
6 | FNCPICGAAFTQKGNLLRHIKL [46F_47N_49P_50I_52G_53A_54A_55F_67L_, Q9UKT9] | 2.96 | 1.85 | 0.954 | 1.13
7 | FVCPICGAAFTQKGNLLRHIKL [46F_47V_49P_50I_52G_53A_54A_55F_67L_, Q9UKT9] | 1.31 | 2.85 | 2.04 | 3.03
8 | FWCPICGAAFTQKGNLLRHIKL [46F_47W_49P_50I_52G_53A_54A_55F_67L_, Q9UKT9] | 3.12 | 3.3 | 2.33 | 1.2
9 | FKCPICGAAFTQKGNLLRHIKL [46F_47K_49P_50I_52G_53A_54A_55F_67L_, Q9UKT9] | 2.04 | -0.319 | -1.26 | 1.01
10 | FYCPICGAAFTQKGNLLRHIKL [46F_47Y_49P_50I_52G_53A_54A_55F_67L_, Q9UKT9] | 2.86 | 3.24 | 2.38 | 0.578
11 | FICPICGAAFTQKGNLLRHIKL [46F_47I_49P_50I_52G_53A_54A_55F_67L_, Q9UKT9] | 0.268 | 3.15 | 2.21 | 2.78
12 | FQCPICGAAFTQKGNLLRHIKL [46F_47Q_49P_50I_52G_53A_54A_55F_67L_, Q9UKT9] | 2.65 | 3.13 | 2.56 | 3.53
13 | FSCPICGAAFTQKGNLLRHIKL [46F_47S_49P_50I_52G_53A_54A_55F_67L_, Q9UKT9] | 3.12 | 2.69 | 2.7 | 2.11
14 | FRCPICGAAFTQKGNLLRHIKL [46F_47R_49P_50I_52G_53A_54A_55F_67L_, Q9UKT9] | 2.26 | 2.26 | 2.48 | 2.19
15 | FFCPICGRAFTQKGNLLRHIKL [46F_47F_49P_50I_52G_53R_54A_55F_67L_, Q9UKT9] | -0.764 | -1.23 | -0.0789 | -1.31
16 | FICPVCGAYFTQKGNLLRHIKL [46F_47I_49P_50V_52G_53A_54Y_55F_67L_, Q9UKT9] | -0.575 | 1.65 | 1.98 | 1.66
17 | FHCEVCGAWFTQKGNLLRHIKL [46F_47H_49E_50V_52G_53A_54W_55F_67L_, Q9UKT9] | -1.47 | -1.81 | -0.825 | -1.89
18 | LDCEICGFICTQKGNLLRHIKL [46L_47D_49E_50I_52G_53F_54I_55C_67L_, Q9UKT9] | -0.803 | -0.92 | -0.72 | -0.457
